Calls of active or inactive are those of the source.
Key:
[1] = tested on: PRMT1 (protein arginine N-methyltransferase 1); assay: PRMT1 binders on small-molecule microarrays, primary screen, biochemical, small-molecule microarray, 635 nm fluorescence (AID 1088); details: small-molecule microarray binding, higher = more signal;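 note: binding of Prmt1 protein to compounds spotted on small-molecule microarray slides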
[2] = yeast growth modulation, basal conditions, primary screen, YJM789 clinical isolate, OD600, 24 h (AID 1089);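 note: growth of clinical yeast isolate S. cerevisiae YJM 789 seeded 1000 cells per well; test concentration not given here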; details: S. cerevisiae YJM789 growth, higher = more signal, called active from +8 up or from −8 down
[3] = fission yeast growth modulation, primary screen, strain 972, OD600, 24 h, no modulator (AID 1090);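 note: basal condition with compound alone and no growth modifier present; test concentration not given here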; details: S. pombe 972 growth, higher = more signal, called active from +8 up or from −8 down
[4] = S. cerevisiae growth modulation with rapamycin, primary screen, strain BY4716, OD600, 96 h (AID 1091); details: higher = more signal, called active from +8 up or from −8 down; note: test concentration not given here
[5] = biological target: Torsin-1A-interacting protein 2 (Homo sapiens) (UniProt Q8NFQ8); assay: LULL1 binders on small-molecule microarray, primary screen, cell lysate, human LULL1 lysate, 635/667 nm fluorescence (AID 1092); details: hLULL1 lysate binding, 635 nm fluorescence, higher = more signal;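 note: probe is lysate of COS7 cells overexpressing human LULL1; score merges per-feature 667 nm fluorescence with signal-to-noise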
[6] = E. coli growth modulation, two-sided OD650, primary screen, E. coli filamentation project, strain DRC41, 24 h (AID 1093); details: OD650, 24 h, higher = more signal, called active from +8 up or from −8 down;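 note: MC1000 strain lacking acrAB efflux and sulA so SOS filamentation is blocked; test concentration not given here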
[7] = small-molecule microarray binders of probe aLefty2, primary screen, biochemical, biotinylated probe, 635/667 nm fluorescence (AID 1094); details: higher = more signal;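 note: score merges spot fluorescence near 667 nm with spot signal-to-noise ratio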
[8] = tested on: Noggin (protein binding on small-molecule microarray); assay: Noggin binders on small-molecule microarray, primary screen, biochemical, 635/667 nm fluorescence (AID 1095); details: 635 nm fluorescence, higher = more signal;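 note: score merges 667 nm feature fluorescence with signal to noise over triplicate slides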
[9] = biological target: Neurogenic locus notch homolog protein 3 (Homo sapiens) (UniProt Q9UM47); assay: NOTCH3 binders on small-molecule microarray, primary screen, biochemical, 635/667 nm fluorescence (AID 1096); details: NOTCH3 binding, 635 nm fluorescence, higher = more signal
[10] = small-molecule microarray binders of probe aEGFR, primary screen, biochemical, biotinylated probe, 635/667 nm fluorescence (AID 1097); details: higher = more signal;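 note: probe is a biotinylated anti-EGFR antibody binding compounds printed on slides; score combines fluorescence near 667 nm and signal to noise of each spot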
[11] = tested on: Plasmodium falciparum Sir2 (PF13_0152, Sir2A); assay: pfSir2 binders on small-molecule microarrays, primary screen, biochemical, small-molecule microarray, 635 nm fluorescence (AID 1098); details: small-molecule microarray binding, fluorescence 635 nm; higher = more signal;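 note: score merges spot fluorescence intensity with its signal-to-noise ratio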
[12] = small-molecule microarray binders of probe aDKK1, primary screen, biochemical, biotinylated probe, 635/667 nm fluorescence (AID 1099); details: higher = more signal;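 note: score merges 667nm spot fluorescence with signal to noise across triplicate slides; reference of the scale not given here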
[13] = small-molecule microarray binders of probe aCHRDL2, primary screen, biochemical, biotinylated probe, 635/667 nm fluorescence (AID 1100); details: higher = more signal
[14] = splicing luciferase reporter signal modulators, primary screen, spliceosome inhibition project, cell-based, HEK293, splice +/- reporter (AID 1101); details: luminescence, 24 h, higher = more signal, called active from +8 up or from −8 down;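 note: HEK293 cells carrying a splicing-competent luciferase reporter gene; test concentration not given here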
[15] = biological target: Fibroblast growth factor 10 (Homo sapiens) (UniProt O15520); assay: FGF10 binders on small-molecule microarrays, primary screen, biochemical, small-molecule microarray, 635 nm fluorescence (AID 1102); details: FGF10 binding, fluorescence 635 nm, higher = more signal
[16] = tested on: glycogen synthase kinase-3 (GSK3A per assay name; protocol says GSK3B); assay: GSK3 binders on small-molecule microarrays, primary screen, biochemical, small-molecule microarray, 635 nm fluorescence, GSK3A (AID 1103); details: small-molecule microarray binding, fluorescence 635 nm; higher = more signal; note: the record names both GSK3A and GSK3B
[17] = biological target: Epidermal growth factor receptor (Homo sapiens) (UniProt P00533); assay: EGFR binders on small-molecule microarrays, primary screen, biochemical, small-molecule microarray, 635 nm fluorescence (AID 1104); details: EGFR binding, higher = more signal;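 note: score merges 667 nm emission intensity with spot signal to noise over triplicate slides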
[18] = biological target: Follistatin-related protein 3 (Homo sapiens) (UniProt O95633); assay: FSTL3 binders on small-molecule microarrays, primary screen, biochemical, small-molecule microarray, 635 nm fluorescence (AID 1105); details: FSTL3 binding, higher = more signal;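 note: score merges emission near 667 nm and signal to noise per printed spot across three slides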
[19] = biological target: Dickkopf-related protein 1 (Homo sapiens) (UniProt O94907); assay: DKK1 binders on small-molecule microarrays, primary screen, biochemical, small-molecule microarray, 635 nm fluorescence scan (AID 1106); details: DKK1 binding, higher = more signal;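 note: score merges emission near 667 nm with signal to noise over three replicate slides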
[20] = tested on: Inhibin beta A chain (activin A); assay: INHBA (activin A) binders on microarrays, primary screen, biochemical, small-molecule microarray, 635 nm fluorescence scan (AID 1107); details: small-molecule microarray binding, higher = more signal;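 note: mouse activin A protein probed at 4.33 µg/mL on printed slides; score merges bound-protein fluorescence near 667 nm with spot signal-to-noise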

Chain of Neurogenic locus notch homolog protein 3 (Homo sapiens) (Q9UM47 whole entry, looked up): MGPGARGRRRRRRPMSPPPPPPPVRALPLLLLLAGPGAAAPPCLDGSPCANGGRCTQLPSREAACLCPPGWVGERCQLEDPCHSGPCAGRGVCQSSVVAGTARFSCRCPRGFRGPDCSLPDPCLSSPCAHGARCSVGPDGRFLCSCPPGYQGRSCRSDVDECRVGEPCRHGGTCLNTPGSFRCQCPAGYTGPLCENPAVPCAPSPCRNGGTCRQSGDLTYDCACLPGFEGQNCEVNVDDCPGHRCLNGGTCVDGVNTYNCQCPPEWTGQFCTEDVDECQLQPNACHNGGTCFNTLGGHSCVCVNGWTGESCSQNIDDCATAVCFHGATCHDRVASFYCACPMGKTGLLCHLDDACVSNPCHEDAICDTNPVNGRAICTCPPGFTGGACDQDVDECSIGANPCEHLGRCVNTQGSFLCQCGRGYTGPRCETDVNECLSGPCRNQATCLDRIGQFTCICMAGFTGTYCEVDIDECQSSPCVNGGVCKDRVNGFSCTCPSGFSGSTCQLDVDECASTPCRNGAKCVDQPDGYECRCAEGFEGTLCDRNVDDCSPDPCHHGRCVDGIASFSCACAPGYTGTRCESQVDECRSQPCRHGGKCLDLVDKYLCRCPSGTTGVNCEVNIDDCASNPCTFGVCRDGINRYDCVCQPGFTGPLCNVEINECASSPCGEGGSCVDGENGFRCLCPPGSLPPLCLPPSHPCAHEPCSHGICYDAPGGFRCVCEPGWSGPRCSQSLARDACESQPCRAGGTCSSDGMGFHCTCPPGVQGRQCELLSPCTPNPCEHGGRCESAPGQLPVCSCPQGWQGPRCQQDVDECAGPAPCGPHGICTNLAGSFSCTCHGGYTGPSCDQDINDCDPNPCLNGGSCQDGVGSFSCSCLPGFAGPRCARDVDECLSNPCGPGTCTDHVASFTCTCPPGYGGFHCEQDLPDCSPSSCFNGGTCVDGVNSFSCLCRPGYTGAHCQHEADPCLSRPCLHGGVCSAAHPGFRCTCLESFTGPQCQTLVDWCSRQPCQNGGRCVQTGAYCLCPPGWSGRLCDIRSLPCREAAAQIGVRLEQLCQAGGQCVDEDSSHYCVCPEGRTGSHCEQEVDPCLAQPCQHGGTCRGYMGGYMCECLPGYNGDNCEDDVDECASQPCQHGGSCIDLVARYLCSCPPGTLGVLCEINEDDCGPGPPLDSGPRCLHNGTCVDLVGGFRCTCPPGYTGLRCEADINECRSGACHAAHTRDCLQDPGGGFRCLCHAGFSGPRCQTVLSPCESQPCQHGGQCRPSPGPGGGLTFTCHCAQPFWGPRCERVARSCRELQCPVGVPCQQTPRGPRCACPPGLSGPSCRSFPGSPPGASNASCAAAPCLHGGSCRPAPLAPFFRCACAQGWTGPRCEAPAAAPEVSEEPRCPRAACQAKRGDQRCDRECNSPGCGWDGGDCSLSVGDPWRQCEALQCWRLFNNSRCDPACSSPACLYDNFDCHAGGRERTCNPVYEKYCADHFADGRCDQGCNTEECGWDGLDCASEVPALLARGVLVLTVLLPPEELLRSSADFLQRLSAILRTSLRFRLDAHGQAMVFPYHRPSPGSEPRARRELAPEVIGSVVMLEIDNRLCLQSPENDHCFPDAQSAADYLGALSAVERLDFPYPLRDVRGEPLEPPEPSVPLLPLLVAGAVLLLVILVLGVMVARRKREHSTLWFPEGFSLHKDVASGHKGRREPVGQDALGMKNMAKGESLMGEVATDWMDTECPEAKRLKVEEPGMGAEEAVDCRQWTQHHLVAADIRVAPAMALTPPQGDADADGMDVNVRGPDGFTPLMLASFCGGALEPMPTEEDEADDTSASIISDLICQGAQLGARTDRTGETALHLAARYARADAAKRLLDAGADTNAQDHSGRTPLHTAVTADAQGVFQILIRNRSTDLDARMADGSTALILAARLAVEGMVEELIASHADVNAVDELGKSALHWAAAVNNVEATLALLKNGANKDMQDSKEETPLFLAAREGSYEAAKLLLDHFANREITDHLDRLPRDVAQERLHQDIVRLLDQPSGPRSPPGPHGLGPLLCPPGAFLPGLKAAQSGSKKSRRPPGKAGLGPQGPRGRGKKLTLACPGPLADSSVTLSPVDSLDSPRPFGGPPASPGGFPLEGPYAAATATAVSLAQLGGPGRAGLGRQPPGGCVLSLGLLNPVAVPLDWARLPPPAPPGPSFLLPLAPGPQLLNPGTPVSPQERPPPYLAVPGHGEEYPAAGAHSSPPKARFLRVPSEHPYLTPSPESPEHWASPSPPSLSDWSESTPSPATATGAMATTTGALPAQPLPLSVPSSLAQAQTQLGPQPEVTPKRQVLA
Chain of Epidermal growth factor receptor (Homo sapiens) (P00533 whole entry, looked up): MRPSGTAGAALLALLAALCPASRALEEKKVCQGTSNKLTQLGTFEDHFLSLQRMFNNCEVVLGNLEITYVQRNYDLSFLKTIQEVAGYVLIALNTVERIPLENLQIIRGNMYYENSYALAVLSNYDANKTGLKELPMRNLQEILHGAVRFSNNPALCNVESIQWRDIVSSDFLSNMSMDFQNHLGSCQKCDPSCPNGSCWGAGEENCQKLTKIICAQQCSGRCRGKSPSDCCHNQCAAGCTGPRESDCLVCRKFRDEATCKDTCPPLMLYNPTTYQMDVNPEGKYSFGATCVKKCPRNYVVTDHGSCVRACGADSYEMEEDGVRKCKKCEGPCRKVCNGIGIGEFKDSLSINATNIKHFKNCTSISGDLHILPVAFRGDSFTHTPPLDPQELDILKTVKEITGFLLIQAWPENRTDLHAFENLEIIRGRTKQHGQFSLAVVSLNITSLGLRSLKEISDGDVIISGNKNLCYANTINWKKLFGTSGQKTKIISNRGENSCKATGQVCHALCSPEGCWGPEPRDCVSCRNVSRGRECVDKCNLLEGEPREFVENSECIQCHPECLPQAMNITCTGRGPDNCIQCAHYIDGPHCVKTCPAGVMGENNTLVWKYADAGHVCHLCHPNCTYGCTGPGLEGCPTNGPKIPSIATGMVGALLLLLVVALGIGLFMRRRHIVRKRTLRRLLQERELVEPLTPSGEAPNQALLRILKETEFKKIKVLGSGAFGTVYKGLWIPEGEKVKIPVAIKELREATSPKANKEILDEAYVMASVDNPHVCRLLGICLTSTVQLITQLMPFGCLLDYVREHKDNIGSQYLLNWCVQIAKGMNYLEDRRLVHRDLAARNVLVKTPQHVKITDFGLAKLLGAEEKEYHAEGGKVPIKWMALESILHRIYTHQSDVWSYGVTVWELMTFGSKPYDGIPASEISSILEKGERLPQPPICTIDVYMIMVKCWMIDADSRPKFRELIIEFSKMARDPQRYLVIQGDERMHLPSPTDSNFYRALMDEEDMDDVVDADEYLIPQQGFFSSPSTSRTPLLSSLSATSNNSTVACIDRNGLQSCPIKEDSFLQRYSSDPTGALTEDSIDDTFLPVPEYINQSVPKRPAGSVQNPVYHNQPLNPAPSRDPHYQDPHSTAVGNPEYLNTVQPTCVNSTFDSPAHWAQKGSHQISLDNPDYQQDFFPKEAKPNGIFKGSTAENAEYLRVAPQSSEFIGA
Chain of Fibroblast growth factor 10 (Homo sapiens) (O15520 whole entry, looked up): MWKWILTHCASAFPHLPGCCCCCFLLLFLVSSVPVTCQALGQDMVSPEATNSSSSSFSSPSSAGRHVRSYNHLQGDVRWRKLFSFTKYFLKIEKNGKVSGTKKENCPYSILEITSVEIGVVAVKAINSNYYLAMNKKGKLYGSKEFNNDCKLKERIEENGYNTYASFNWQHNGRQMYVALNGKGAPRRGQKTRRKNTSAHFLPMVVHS
Chain of Torsin-1A-interacting protein 2 (Homo sapiens) (Q8NFQ8 whole entry, looked up): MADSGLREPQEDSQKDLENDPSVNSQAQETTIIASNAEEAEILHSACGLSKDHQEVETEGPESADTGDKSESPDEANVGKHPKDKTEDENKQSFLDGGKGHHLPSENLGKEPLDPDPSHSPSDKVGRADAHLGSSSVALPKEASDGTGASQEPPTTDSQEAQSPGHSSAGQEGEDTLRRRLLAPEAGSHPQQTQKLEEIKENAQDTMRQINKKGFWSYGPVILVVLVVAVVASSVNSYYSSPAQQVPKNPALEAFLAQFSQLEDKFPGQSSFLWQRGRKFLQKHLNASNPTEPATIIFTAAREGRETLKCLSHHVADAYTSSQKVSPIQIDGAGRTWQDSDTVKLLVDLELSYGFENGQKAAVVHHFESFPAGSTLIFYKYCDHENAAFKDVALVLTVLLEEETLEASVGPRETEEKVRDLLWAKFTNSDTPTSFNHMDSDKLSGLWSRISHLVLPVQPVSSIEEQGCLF
Chain of Dickkopf-related protein 1 (Homo sapiens) (O94907 whole entry, looked up): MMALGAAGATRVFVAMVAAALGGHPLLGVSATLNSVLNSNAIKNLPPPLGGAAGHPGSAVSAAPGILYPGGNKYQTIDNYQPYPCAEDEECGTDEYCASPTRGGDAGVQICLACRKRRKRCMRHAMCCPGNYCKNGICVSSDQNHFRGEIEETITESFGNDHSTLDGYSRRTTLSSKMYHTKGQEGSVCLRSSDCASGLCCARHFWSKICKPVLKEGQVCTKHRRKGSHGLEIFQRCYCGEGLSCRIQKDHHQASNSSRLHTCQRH
Chain of Follistatin-related protein 3 (Homo sapiens) (O95633 whole entry, looked up): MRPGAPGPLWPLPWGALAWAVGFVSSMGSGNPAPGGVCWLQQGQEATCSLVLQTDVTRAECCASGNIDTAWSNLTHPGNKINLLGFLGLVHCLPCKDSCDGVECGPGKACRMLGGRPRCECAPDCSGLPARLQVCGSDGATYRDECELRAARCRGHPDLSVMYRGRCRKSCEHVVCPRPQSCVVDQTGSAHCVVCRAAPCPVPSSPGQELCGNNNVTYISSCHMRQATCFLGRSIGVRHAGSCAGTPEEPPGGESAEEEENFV

Compound	composite z-score [1]	z-score [2]	z-score [3]	z-score [4]	composite z-score [5]	z-score [6]	composite z-score [7]	composite z-score [8]	composite z-score [9]	composite z-score [10]	composite z-score [11]	composite z-score [12]	composite z-score [13]	z-score [14]	composite z-score [15]	composite z-score [16]	composite z-score [17]	composite z-score [18]	composite z-score [19]	composite z-score [20]
C=C(/C(=C/C[C@@H](OC(=O)c1ccncc1)c1ccc(CO)o1)c1cc(C(=O)OC)ccc1OC)C(C)C	1.53	0.523 (inactive)	-1.28 (inactive)	-0.414 (inactive)	2.47	0.481 (inactive)	-0.129	0.855	1.03	0.0073	1.32	-0.0623	-0.109	0.614 (inactive)	1.3	1.14	0.439	1.13	0.432	-0.0326
O=C(NCC(O)CO)[C@@]1(Cc2ccccc2)N=C(c2ccc(OCCCO)cc2)O[C@H]1c1ccccc1 (stereo not given in full)	0.814	-0.738 (inactive)	-0.456 (inactive)	-1.26 (inactive)	3.57	1.62 (inactive)	0.491	0.431	-0.376	0.298	0.616	1.15	1.36	-0.395 (inactive)	0.698	0.591	-1.2	-0.378	-0.72	0.661
[N-]=[N+]=NCc1ccccc1[C@@H]1OC(c2ccc(OCCCO)cc2)=N[C@]1(Cc1ccccc1N=[N+]=[N-])C(N)=O	1.55	-0.0556 (inactive)	-1.33 (inactive)	-0.91 (inactive)	3.29	0.43 (inactive)	0.361	0.37	1.04	0.171	1.48	0.367	1.16	0.352 (inactive)	1.38	1.27	-0.0099	0.995	0.259	1.06
Cc1ccc(S[C@]2(C(=O)NCC(F)(F)F)CC(=O)N(C3Cc4ccccc4C3)[C@@H]2c2ccc(CO)cc2I)cc1	-0.535	0.0775 (inactive)	-0.967 (inactive)	1.81 (inactive)	1.18	-0.701 (inactive)	0.157	-0.883	-1.08	-0.255	1.08	0.599	1.19	-0.426 (inactive)	-1.02	-1.3	-1.51	-1	-2.11	0.554
C#C[C@H](O[Si](C#CCCCCCC)(C(C)C)C(C)C)c1ccccc1	0.631	0.0821 (inactive)	0.384 (inactive)	-0.653 (inactive)	0.432	0.411 (inactive)	-0.114	0.186	0.13	-0.171	-0.369	-0.109	-0.132	-0.22 (inactive)	-0.0831	0.173	-0.33	-0.215	-0.169	0.168
CCOC(=O)C[C@H]1[C@H](OC(=O)c2ccccc2-c2ccccc2)[C@@H](NC(=O)c2ccc(-c3ccccc3)cc2)c2cc(OCCCO)ccc2N1C(=O)c1ccccc1	0.997	0.742 (inactive)	0.5 (inactive)	1.7 (inactive)	1.99	1.04 (inactive)	-0.0888	0.603	0.695	0.104	0.154	0.319	-0.181	0.119 (inactive)	0.888	0.425	0.31	0.645	0.531	-0.0094
COc1ccc([Si](C)(C)[C@H]2[C@H](CCO)O[C@@]3(C(=O)N(Cc4cccc(N5C(=O)c6cccc7cccc5c67)c4)c4ccccc43)[C@@H]2C)cc1	1.16	2.05 (inactive)	1.23 (inactive)	36.9 (active)	2.1	0.879 (inactive)	-0.205	0.492	0.344	-0.225	1.25	-0.207	0.442	-1.27 (inactive)	0.668	0.149	-0.437	0.277	-0.701	-0.345
CCCNC(=O)[C@@]1(C)c2ccccc2C(=O)N(Cc2cc(F)cc(C(F)(F)F)c2)[C@H]1c1ccc(CO)cc1	0.136	-1.34 (inactive)	-0.974 (inactive)	-1.24 (inactive)	2.08	0.423 (inactive)	-0.174	0.0391	-0.131	-0.194	1.25	0.0202	0.995	-0.377 (inactive)	-1.02	-0.552	-0.668	-0.286	-1.44	-0.496
C=C(CCCC)C(=O)CC[C@@H](OC(=O)c1ccccc1-c1ccccc1C(=O)O)c1ccc(CO)o1	1.56	-0.516 (inactive)	-0.0561 (inactive)	-0.667 (inactive)	0.779	0.122 (inactive)	0.0202	1.24	0.534	0.0068	0.628	-0.0075	-0.301	0.716 (inactive)	1.22	1.1	-0.183	0.818	1.03	1.01
C=CCOC(=O)[C@@H]1[C@H]2C(=O)O[C@H](c3ccccc3)[C@H](c3ccccc3)N2[C@H](c2ccc(OCCOC(=O)[C@H]3C[C@H]4C(=O)N[C@@H](Cc5ccccc5)C(=O)N4[C@H]3c3ccc(O)cc3)cc2)[C@@]12C(=O)Nc1ccc(I)cc12	1.54	2.61 (inactive)	-1.76 (inactive)	0.88 (inactive)	1.83	-1.96 (inactive)	-0.0879	0.906	1.09	0.128	1.54	0.232	0.163	0.00712 (inactive)	1.22	1.33	0.906	1.29	1.26	-0.418

— PubChem BioAssay
